Test results as given in PubChem BioAssay AID1851 (National Center for Advancing Translational Sciences (NCATS), 2009).
About 5,100 (32%) of roughly 16,000 compounds were called active. Another 25% or so got no clear call; they are omitted. The call rests on the fitted dose curve; in most records, active means well fitted curve in the direction sought with a large enough effect; inconclusive means small, poorly fitted or top-dose-only effect, or effect the other way; inactive means no such curve, though single readings can be large or run the other way. This is one part of the list.
On the % scale 0 is the no-effect control and ±100 the full control effect.

What follows are molecules tested against Cytochrome P450 3A4 (Homo sapiens) (UniProt P08684) (assay: Cytochrome panel assay with activity outcomes). Conditions: recombinant CYP, pro-luciferin dealkylation, luminescence, p450-cyp3a4; series mostly up to 57.1 µM; activity, negative = inhibition: at the top concentration.
Cytochrome P450 3A4 (Homo sapiens), sequence (P08684 whole entry, looked up): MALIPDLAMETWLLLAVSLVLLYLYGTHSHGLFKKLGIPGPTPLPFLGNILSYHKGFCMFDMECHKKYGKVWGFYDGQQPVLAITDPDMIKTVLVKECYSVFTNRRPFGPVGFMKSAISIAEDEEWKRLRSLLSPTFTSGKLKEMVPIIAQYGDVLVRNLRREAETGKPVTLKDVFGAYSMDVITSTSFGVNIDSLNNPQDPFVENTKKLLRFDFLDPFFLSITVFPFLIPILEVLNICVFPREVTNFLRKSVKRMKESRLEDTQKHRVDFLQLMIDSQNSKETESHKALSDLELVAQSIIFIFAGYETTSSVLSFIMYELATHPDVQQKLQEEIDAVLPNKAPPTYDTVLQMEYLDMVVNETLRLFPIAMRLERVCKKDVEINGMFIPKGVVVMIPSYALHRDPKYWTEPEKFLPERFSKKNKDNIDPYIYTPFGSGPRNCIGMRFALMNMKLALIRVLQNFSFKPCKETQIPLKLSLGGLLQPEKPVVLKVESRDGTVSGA
With `CCOC(=O)c1[nH]c(C)c(C(=O)OCC(=O)N2c3ccccc3CC2C)c1C` (centres undefined) the activity, negative = inhibition was -26.3% [at 2.29 µM] (inactive).
With `COc1cccc(Cn2c(=O)c(-c3ccc(F)cc3)nc3cnc(N4CCNCC4)nc32)c1` the AC50 was 15.8 µM (active).
`CC(C)c1nc2oc3ccccc3c(=O)c2c(=O)n1-c1ccccc1` was tested, and the “activity, negative = inhibition” value was 26.1% (inactive).
`O=C(COc1ccc2ccccc2c1)Nc1ccc(Cc2ccncc2)cc1` was tested, and the AC50 was 0.708 µM (active).
In the case of `CCn1c(C)cc(/C=C2\NC(=O)N(Cc3ccc(Cl)cc3)C2=O)c1C`, the AC50 was 1.58 µM (active).
In the case of `O=C1CC(=O)C(n2cncn2)C(c2cccc(Cl)c2)C1` (centres undefined), the AC50 was 0.501 µM (active).
In the case of `CC(C)N(CCNC(=O)C1CCC(=O)N1Cc1ccc(F)cc1)Cc1ccccc1` (centres undefined), the “activity, negative = inhibition” value was -25.2% (inactive).
In the case of `CN(C)c1nc(C#N)nc(N2CCOCC2)n1`, the “activity, negative = inhibition” value was 2.43% (inactive).
With `NS(=O)(=O)c1cc2c(cc1Cl)N[C@H](Cc1ccccc1)NS2(=O)=O` the activity, negative = inhibition was -18.4% [at 11.4 µM] (inactive).
In the case of `CCCCNC(=O)CCC(=O)Nc1ccc2nc(N3CCOCC3)cc(C)c2c1`, the AC50 was 5.01 µM (active).
`CN1CCN(c2ncc3nc(-c4cc(F)cc(F)c4)c(=O)n(C)c3n2)CC1` was tested, and the “activity, negative = inhibition” value was 6.8% (inactive).
For `Cc1ccccc1-c1cncnc1Nc1ccccc1`, the AC50 was 0.631 µM (active).
`O=C(CCC1CCCCC1)Nc1c2c(nn1-c1ccc(F)cc1)CS(=O)(=O)C2` was tested, and the AC50 was 5.62 µM (active).
With `CC(=O)c1c(C(C)=O)c(C)n(NC(=O)c2ccncc2)c1C` the “activity, negative = inhibition” value was -3.59% (inactive).
With `NC(N)=NNC(=O)C(=O)O` the activity, negative = inhibition was -1.33% [at 11.4 µM] (inactive).
With `O=[N+]([O-])c1ccc(N/N=C\c2cccn2-c2ccccc2)nc1` the “activity, negative = inhibition” value was 0.811% [at 2.29 µM] (inactive).
With `Cc1noc(C)c1C(=O)N1CCC[C@@]2(CCN(C(=O)Nc3cccc(F)c3)C2)C1` the AC50 was 5.01 µM (active).
For `COC(=O)[C@@]1(Cc2ccccc2)[C@H]2c3cc(C(=O)N4CCCC4)n(Cc4ccc(O)c(OC)c4)c3C[C@H]2CN1C(=O)c1ccccc1`, the AC50 was 2 µM (active).
With `COc1ccc2nc(C)cc(SCC(=O)Nc3c(C)cc(C)cc3C)c2c1` the AC50 was 2.51 µM (active).
With `O=C(CNS(=O)(=O)c1ccc(Br)s1)N1CCC(N2CCCCC2)CC1` the “activity, negative = inhibition” value was -12.4% (inactive).
With `CCCNS(=O)(=O)c1ccc(OCC(=O)OC)cc1` the “activity, negative = inhibition” value was -2.12% (inactive).
`C/C(=N\NC(=O)CSCc1ccc(Cl)cc1)c1ccc2c(c1)OCCO2` was tested, and the AC50 was 14.1 µM (active).
In the case of `Cc1ccc(-n2c(=O)c3sccc3n(CC(=O)NCc3ccco3)c2=O)cc1F`, the “activity, negative = inhibition” value was -1.5% (inactive).
`Cc1nc2sc(C#N)c(N)c2c2c1CCCC2` was tested, and the AC50 was 14.1 µM (active).
For `COc1ccc(CNc2ccnc(-c3c(C)noc3C)n2)c(OC)c1`, the AC50 was 2.51 µM (active).
For `Cc1c(NC(=O)Nc2c(Cl)cccc2Cl)c(=O)n(-c2ccccc2)n1C`, the activity, negative = inhibition was 4.74% [at 11.4 µM] (inactive).
With `COn1c(SCc2cccc(Cl)c2)nc2ccccc2c1=O` the “activity, negative = inhibition” value was -25.3% (inactive).
With `COC(=O)c1cccc(NC(=O)/C=C/c2cccc([N+](=O)[O-])c2)c1` the AC50 was 10 µM (active).
`O=C(Nc1ncc(Cc2cc(Cl)ccc2Cl)s1)c1ccc([N+](=O)[O-])cc1` was tested, and the AC50 was 6.31 µM (active).
For `COc1cc(NC(=O)C2CCN(S(=O)(=O)c3cccc4nonc34)CC2)cc(OC)c1`, the AC50 was 3.16 µM (active).
In the case of `N#Cc1c[nH]n2c(=O)c3c(nc12)CCCC3`, the “activity, negative = inhibition” value was 4.63% (inactive).
For `CCC/C=C(\CCC)C(NS(=O)(=O)c1cccs1)c1ccc(C(=O)OC)cc1` (centres undefined), the AC50 was 3.16 µM (active).
With `Cn1c(/C=N/NC(=O)c2ccccc2Br)nc2ccccc21` the AC50 was 10 µM (active).
`COc1cc(OC)c(C2N(c3cc(C)on3)C(=O)C3CCCN32)cc1OC` (centres undefined) was tested, and the “activity, negative = inhibition” value was -22.1% (inactive).
In the case of `O=C(Cn1nc(C(F)F)cc1C(F)F)N/N=C/c1ccc2c(c1)OCO2`, the AC50 was 5.01 µM (active).
In the case of `Cc1cnn(-c2cc(N/N=C/c3ccccc3)ncn2)c1`, the “activity, negative = inhibition” value was -6.74% (inactive).
`COC(=O)c1[nH]c2ccc(Br)cc2c1NC(=O)Oc1ccccc1` was tested, and the activity, negative = inhibition was 10.3% [at 2.29 µM] (inactive).
For `COc1ccc(C(=O)Nc2cccc(/C(C)=N/NC(=O)c3ccc([N+](=O)[O-])cc3)c2)cc1OC`, the activity, negative = inhibition was -28.5% [at 2.29 µM] (inactive).
For `Cc1sc2ncn(CC(=O)NCCCC(=O)N3CCN(c4ncccn4)CC3)c(=O)c2c1C`, the AC50 was 14.1 µM (active).
With `O=C(Nc1ccc(Oc2ccccc2)cc1)C1CCN(c2c3c(nc4ncnn24)CCC3)CC1` the “activity, negative = inhibition” value was -19% (inactive).
In the case of `Cc1ccc(NCC(=O)N/N=C\c2ccc([N+](=O)[O-])o2)cc1`, the AC50 was 25.1 µM (active).
For `CS(=O)(=O)Nc1cccc(-c2cc(Nc3ccccc3)ncn2)c1`, the AC50 was 15.8 µM (active).
In the case of `CCOC(=O)c1ccc(-c2ccc(CO)o2)cc1`, the activity, negative = inhibition was 1.82% [at 2.29 µM] (inactive).
With `CC(=O)NN1C(=O)c2ccc(Oc3ccc([N+](=O)[O-])cc3)cc2C1=O` the “activity, negative = inhibition” value was 1.67% (inactive).
In the case of `COc1ccccc1C1=NOC(COC(=O)c2ccc3ccccc3n2)C1` (centres undefined), the AC50 was 17.8 µM (active).
`CN(C)c1ccc(-c2nccc(NCc3ccccc3)n2)cc1` was tested, and the AC50 was 7.94 µM (active).
In the case of `N#CC1=C(N)OC2=C(C(=O)CCC2)C12CCC1(CC2)OCCO1`, the “activity, negative = inhibition” value was -15.2% (inactive).
For `Cc1cc(C)n(-c2nc(NC(C)(C)C)nc(NC(C)(C)C)n2)n1`, the “activity, negative = inhibition” value was -7.85% (inactive).
For `O=C1CC(N2CCN(CCc3ccccn3)CC2)C(=O)N1c1ccc(Cl)cc1` (centres undefined), the “activity, negative = inhibition” value was -14.5% (inactive).
